KB-V1 MDR tox – KB-V1 MDR subline cytotoxicity; Potency, µM (top dose mostly 46.1 µM), usual class: cytotoxic; 400,000 compounds, 3.4% hits; KB-V1 MDR cells viability, CellTiter-Glo, 72 h; further: on the % scale 0 is the no-effect control and ±100 the full control effect; nearly all actives have a fitted effect of over 60% in size
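In this primary screen, KB-V1 cells overexpressing P-gp are incubated with library compounds (lowest to highest concentration) for 72 h at 37 degrees C before a luminescent ATP viability read.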
KB-3-1 tox – kills parental KB-3-1 adenocarcinoma cells | 400,000 compounds, 1.4% hits | AID 1347075 | KB-3-1 viability, CellTiter-Glo ATP luminescence, 72 h | Potency, µM (series often up to 46.1 µM), hits mostly cytotoxic; further: on the % scale 0 is the no-effect control and ±100 the full control effect; nearly all actives have a fitted effect of over 60% in size
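Luminescent ATP read-out (CellTiter-Glo) measures survival of drug-naive KB-3-1 cells after 72 h compound exposure at 37 °C. Titration series was screened from lowest to highest concentration, with DMSO vehicle plates as background controls.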
SW480 rereplic – inducers of DNA re-replication in SW480 colon cancer cells | SW480 DNA re-replication, Hoechst DNA content imaging, 48 h | Potency, µM (doses to about 46.1 µM), for the others: at the highest dose re-replication activation, usual class: activators | 340,000 compounds, 1.8% hits | AID 624297; further: % of control where 0% means no effect; nearly all actives have a fitted effect of over 55% in size
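First, 250 cells per well were seeded. Next, compound or vehicle (23 nL) was pinned in, plates sat 48 hr at 37 C. Finally Hoechst was added for 40 min before fluorescence scanning.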
HT1080NT lethal – kills 2HG-producing HT-1080-NT fibrosarcoma cells. HT-1080-NT fibrosarcoma viability, CellTiter-Glo ATP luminescence, 48 h. Potency, µM (titrated, usually from 46.1 µM), for inactives: at the highest dose activity, negative = less viability, actives largely listed as cytotoxic. 360,000 compounds, 1.6% hits;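 further: NT is the 2HG producing partner of a matched IDH1 knockdown line; 0% = DMSO-treated cells and -100% = media-only wells without cells; nearly all actives have a fitted effect of over 55% in size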
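A 48-hour cytotoxicity screen used HT-1080-NT cells plated 2 hours before compound delivery. ATP-based CellTiter-Glo luminescence measured viability, normalized to DMSO and no-cell controls.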
HT1080 IDH1KD tx – HT-1080 IDH1 knockdown cell toxicity (counter line); HT-1080 IDH1 knockdown viability, ATP luminescence, 48 h; Potency, µM (series often up to 46.1 µM), inactives show top-dose activity, negative = toxicity, usual class: cytotoxic; 360,000 compounds, 2% hits; AID 686971;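 further: 0% = DMSO wells and -100% = cell-free medium wells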
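Using the IDH1-knockdown HT-1080 line run in the same batch and compound series as the NT line, viability after 48 h at 37 °C was determined by CellTiter-Glo luminescence and expressed as % activity.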
MCF10A rereplic – DNA re-replication induction in MCF 10a cells | MCF 10A DNA re-replication, Hoechst nuclear intensity, 48 h | Potency, µM (titrated, usually from 46.1 µM), for inactives: at the top dose activity, positive = re-replication, most hits filed as activators | 350,000 compounds, 2.9% hits | AID 624296; further: % of control where 0% means no effect; nearly all actives have a fitted effect of over 50% in size
Starred values were filed as active, the others as inactive; i = inactive; ? = inconclusive; . = no result shown; ! = not active in a repeat; [ ] = another dose, or the depositor's remark. Most compounds without a hit are left out; they make up all but 8% or so of the library. The call rests on the fitted dose curve; in most records, active means well fitted curve in the direction sought with a large enough effect; inconclusive means small, poorly fitted or top-dose-only effect, or another doubt; inactive means no such curve, though single readings can be large; an effect the other way counts as inactive or inconclusive. Potency means the concentration at half of the fitted maximal effect.

SMILES	KB-V1 MDR tox	KB-3-1 tox	SW480 rereplic	HT1080NT lethal	HT1080 IDH1KD tx	MCF10A rereplic
CCCC(=O)N(CCN(C(=O)CCC)c1ccccc1)c1ccccc1	10µM*	i	-7%	6%	-7%	21%
COc1cccc(C(CC(=O)Nc2cccc3ccccc23)NC(=O)c2ccccc2)c1 (stereo not given)	5.8µM*	i	15%	?	?	5%
CCCn1c(NC(=O)C2CCN(S(=O)(=O)c3cccs3)CC2)nc2ccccc21	?	23µM*	13%	?	?	?
CCCn1c(NCc2cc(OC)ccc2OC)nc2ccccc21	4.1µM*	i	5%	0%	6%	1%
O=C(O)c1ccc(NC2=C(N3CCOCC3)C(=O)c3ccccc3C2=O)cc1	i	i	.	-2%	5%	4%
Cc1ccc(NC(=O)C[n+]2cc(-c3ccccc3)n3c2CCC3)cc1	i	?	-17%	9%	-11%	7%
CCN(c1ccc(OC)cc1)S(=O)(=O)c1ccc2[nH]c3c(c2c1)CCCCC3	18µM*	8.2µM*	.	.	.	.
O=C(Cc1ccccc1)Nc1ncnc2c1C(c1ccccc1)c1c(ccc3ccccc13)O2 (stereo not given)	18µM*	?	?	.	.	?
CCc1nc(Sc2nc(C)cc(C)n2)c2oc3ccccc3c2n1	16µM*	?	?	?	?	?
Fc1ccccc1-c1nc(NCc2ccco2)c2ccccc2n1	i	i	-1%	-10%	-9%	-2%
O/C=c1\ccc2cccc3nc(C(F)(F)F)nc1c23	i	i	14%	-25%	-9%	21µM*
CC(=O)c1c(C)oc2ccc(NS(=O)(=O)c3ccc(F)cc3C)cc12	10µM*	i	-4%	-6%	3%	7%
COc1cccc(OCCNc2cc(N3CCOCC3)ccc2[N+](=O)[O-])c1	9.2µM*	i	7%	-26%	-25%	?
CCCCN1CC(N2CCN(C(=O)c3ccco3)CC2)CS1(=O)=O (stereo not given)	i	i	.	14%	3%	.
CCCCn1c(NCc2ccccn2)nc2ccccc21	13µM*	i	-2%	-4%	?	-1%
Cc1cc(C)cc(OCC(=O)Nc2c(C)ccc3nsnc23)c1	i	i	.	.	.	.
CN(C)Cc1ccccc1Sc1cccc2ccccc12	?	i	?	?	-22%	13µM*
Cc1cccc(S(=O)(=O)N2CCN(Cc3ccc4c(c3)OCO4)CC2)c1	i	i	-14%	9%	0%	-9%
S=C(NCCN1CCCCC1)Nc1ccccc1	i	i	-7%	0%	0%	5%
O=C(Nc1cccnc1)c1cc(-c2cccnc2)nc2ccc(Br)cc12	i	i	1%	-2%	-1%	-22%
COc1ccc(N2CCN(CCCNC(=O)C3(S(=O)(=O)c4ccc(Cl)cc4)CC3)CC2)cc1	9.2µM*	i	-3%	2%	5%	8%
CCN1CCN(C(=S)NC(=O)c2cc(OC)c(OC)c(OC)c2)CC1	i	i	-5%	4%	5%	0%
O=C(CN1CCC(C(=O)c2ccc3c(c2)OCCO3)CC1)Nc1ccccc1C(F)(F)F	i	i	4%	3%	-16%	16µM*
CC(C)CN(C(=O)COC(=O)C12CC3CC(CC(C3)C1)C2)c1c(N)n(Cc2ccccc2)c(=O)[nH]c1=O	i	?	4.1µM*	?	?	-21%
COc1ccc2nc(NN=C(C)c3ccccn3)cc(C)c2c1	1.2µM*	?	?	-29%	12µM*	?
SMILES	KB-V1 MDR tox	KB-3-1 tox	SW480 rereplic	HT1080NT lethal	HT1080 IDH1KD tx	MCF10A rereplic
Cc1ccc(C(C)(C)C)cc1S(=O)(=O)N1CCC(C(=O)N2CCN(c3ccc(O)cc3)CC2)CC1	15µM*	?	10%	-8%	-21%	?
CCOC(=O)c1c(CC(C)C)csc1NC(C)=O	i	i	16%	-13%	-10%	-6%
COc1ccc(NC2CCCN(C(=O)CN3CCOC3=O)C2)cc1 (stereo not given)	i	i	12%	25%	13%	7%
Cc1ccc(C)c(Sc2ccc(NC(=O)CCl)cc2)c1	?	21µM*	26%	-16%	-19%	?
Cc1ccc(S(=O)(=O)c2cc3c(=O)n4ccccc4nc3n(Cc3ccco3)c2=N)cc1	8.2µM*	i	-1%	?	?	9%
O=C(C1CCN(S(=O)(=O)c2cccs2)CC1)N1CCN(c2ccccc2F)CC1	i	i	.	.	.	.
O=C(Nc1ccc(C(F)(F)F)cc1)c1cc(S(=O)(=O)NC2CCCCCC2)ccc1F	18µM*	?	.	.	.	.
CN(CC(=O)Nc1ccccc1Cl)S(=O)(=O)c1ccc(C(=O)N2CCOCC2)s1	i	i	.	.	.	.
CC(C)CCOc1ccc(Cn2c(=O)oc3ccccc32)cc1	?	i	.	.	.	.
CCOC(=O)c1c(C)[nH]c(C)c1S(=O)(=O)N1CCC(C(=O)Nc2ccc(C)c(N(C)C)c2)CC1	i	i	.	.	.	.
COc1ccc(CNc2nc(NCc3ccc(OC)cc3)c3[nH]cnc3n2)cc1	i	?	5%	?	?	12µM*
CCOc1cc(-c2cc(-c3ccc(C)cc3)nc(N)c2C#N)ccc1O	8.2µM*	5.8µM*	16µM*	8.9µM*	13µM*	21µM*
O=C(NCC(c1ccco1)N1CCCC1)c1ccccc1Sc1ccc(C(F)(F)F)cc1[N+](=O)[O-] (stereo not given)	i	i	2%	-4%	-26%	12%
CCNC(=O)c1cccc(S(=O)(=O)N2CCCCCC2)c1	i	i	-689%	4%	1%	-3%
COc1cc(-c2noc(C)c2C#CC2(O)CCCCC2)cc(OC)c1OC	15µM*!	?	-2%	-11%	-24%	0%
COc1ccccc1/C=C/C(=O)c1ccc(NC(C)=O)cc1	i	?	5%	-20%	?	16µM*
COc1ccc(N2CCN(C(c3ccc(C)cc3)c3nnnn3C(C)(C)C)CC2)cc1 (stereo not given)	i	i	.	.	.	.
CCOC(=O)Cn1c(=O)n(-c2ccccc2OC)c2nc(-c3ccc(C(C)C)cc3)nc(C(N)=O)c21	i	i	.	.	.	.
OC(COc1ccc(OCc2ccccc2)cc1)CN1CCOCC1 (stereo not given)	i	i	?	-5%	1%	9.2µM*
O=C(NCc1ccccc1Cl)c1cccc(OC2CCN(C(=O)C3CC3)CC2)c1	6.5µM*	?	0%	-8%	-4%	13%
